Several values for one entry are separate records, joined by “and”; a condition that tells them apart may be missing. Equal values may be shown once. Results filed as inconclusive are left out. Entries that show only a call come without a potency. Where a structure was tested more than once in an assay, its records may differ in their call. Activity calls are given as the source filed them. Unless noted, calls come from the whole dose curve; as a rule, active = well fitted curve in the direction sought with a large enough effect in the repeat runs; inconclusive = weak or mixed curves; inactive = no such curve, though single readings can be large; an effect the other way counts as inactive or inconclusive.
How the values were obtained:
[1] = qHTS assay to identify small molecule antagonists of the androgen receptor (AR) signaling pathway using the MDA cell line in the presence of 0.5 nM R1881 - cell viability counter screen (AID 1259242); note: nearly all actives have a fitted effect of over 45% in size; note: potency is the fitted concentration of half-maximal effect
Summary of the method: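 Live-cell protease activity was measured by CellTiter-Fluor fluorescence after 30 min. Before that, MDA-kb2 MMTV-luciferase cells had 16 hr at 37C without CO2, exposed to test compounds and 0.5 nM R1881 final.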

[2] = biological target: Estrogen receptor (Homo sapiens) (UniProt P03372); experiment: qHTS assay to identify small molecule antagonists of the estrogen receptor alpha (ER-alpha) signaling pathway using the BG1 cell line in the presence of 0.1 nM 17-beta-estradiol (AID 1259244); note: nearly all actives have a fitted effect of over 50% in size
Sequence of Estrogen receptor (Homo sapiens) (P03372 whole entry, looked up): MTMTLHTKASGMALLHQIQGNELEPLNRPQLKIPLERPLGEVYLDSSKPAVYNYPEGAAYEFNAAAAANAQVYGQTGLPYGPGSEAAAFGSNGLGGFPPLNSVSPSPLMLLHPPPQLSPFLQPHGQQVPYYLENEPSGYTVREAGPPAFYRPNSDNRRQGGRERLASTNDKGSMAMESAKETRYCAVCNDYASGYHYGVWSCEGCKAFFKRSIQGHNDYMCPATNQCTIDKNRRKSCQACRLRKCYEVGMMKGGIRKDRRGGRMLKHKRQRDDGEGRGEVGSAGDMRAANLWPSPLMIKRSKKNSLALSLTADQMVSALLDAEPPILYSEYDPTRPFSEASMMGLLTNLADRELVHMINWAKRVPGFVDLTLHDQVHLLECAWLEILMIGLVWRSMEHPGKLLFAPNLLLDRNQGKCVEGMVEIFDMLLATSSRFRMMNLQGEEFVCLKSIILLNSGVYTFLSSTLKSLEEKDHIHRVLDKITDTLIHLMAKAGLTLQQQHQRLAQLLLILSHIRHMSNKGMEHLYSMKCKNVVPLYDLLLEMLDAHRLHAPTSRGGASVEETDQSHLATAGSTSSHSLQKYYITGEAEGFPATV
Summary of the method: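 Luciferase luminescence (ONE-Glo, 30 min at room temperature) was read after 22 hr at 37C exposure to compounds plus 17beta-estradiol at 0.1 nM final. Cells were VM7Luc4E2 with endogenous ER-alpha and an ERE-driven luciferase, pre-cultured 5 days in hormone-depleted medium.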

[3] = qHTS assay to identify small molecule HDAC inhibitors (AID 1259364); note: top concentration of the series differs between compounds; nearly all actives have a fitted effect of over 45% in size
Summary of the method: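 Luminescence read after 30 min room-temperature HDAC-Glo incubation measures cellular class I/II HDAC activity. Compounds were applied for 2 hr at 37 C to HCT-116 wild-type cells seeded the day before.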

[4] = qHTS assay to identify small molecule HDAC inhibitors - cell viability counter screen (AID 1259365); note: series mostly up to about 92 µM; nearly all actives have a fitted effect of over 50% in size
Summary of the method: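 Cytotoxicity was gauged in wild-type HCT-116 cells after a brief 2hr treatment with DMSO-dissolved compounds at 37C and 5% CO2, using CellTiter-Glo luminescence developed for 30min at room temperature.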

[5] = qHTS assay to identify small molecule agonists of the sonic hedgehog signaling (Shh) pathway - cell viability counter screen (AID 1259366); note: nearly all actives have a fitted effect of over 50% in size; note: potency is the fitted concentration of half-maximal effect
Summary of the method: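 Stable Gli1-Luc NIH/3T3 clone, 2,000 cells/well. Compound exposure 24hr at 37C. Read-out: CellTiter-Fluor fluorescence.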

[6] = qHTS assay to identify small molecule antagonists of the sonic hedgehog signaling (Shh) pathway - cell viability counter screen (AID 1259367); note: nearly all actives have a fitted effect of over 55% in size; note: potency is the fitted concentration of half-maximal effect
Summary of the method: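 Fluorescence read-out (CellTiter-Fluor, 1 hr at 37C) taken after 23 hr compound treatment of 3T3 Gli1-Luc cells stimulated with conditioned medium. Cells were seeded at 2,000 per well and pre-incubated 4 hr.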

[7] = qHTS assay to identify small molecule agonists of the sonic hedgehog signaling (Shh) pathway (AID 1259368; calls by dose curve;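 note: NIH/3T3-derived 3T3Gli1-Luc cells carrying a stable Gli1-driven firefly luciferase reporter; series mostly up to about 92 µM; nearly all actives have a fitted effect of over 15% in size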)
Summary of the method: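 Luminescence was read after 30 min at room temperature with luciferase reagent. Before that, 3T3Gli1-Luc cells (NIH/3T3 clone, stable Gli1-Luc reporter; 2,000/well) were exposed to compounds for 24 hr at 37C, 5% CO2, compounds being added 4 hr post-plating.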

[8] = qHTS assay to identify small molecule antagonists of the sonic hedgehog signaling (Shh) pathway (AID 1259369; calls by dose curve; note: nearly all actives have a fitted effect of over 45% in size; note: potency is the fitted concentration of half-maximal effect)
Summary of the method: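 Antagonist mode: compound added to 3T3 Gli1-Luc cells followed by conditioned-medium stimulation, 24 h at 37 C, 5% CO2. Inhibition taken as loss of Gli1-driven luciferase luminescence.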

[9] = qHTS assay to identify small molecule agonists of the androgen receptor (AR) signaling pathway in the presence of an antagonist - cell viability counter screen (AID 1259379); note: nearly all actives have a fitted effect of over 25% in size; note: potency is the fitted concentration of half-maximal effect
Summary of the method: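 Cytotoxicity counter-screen run in the same wells as the nilutamide-challenged (3.0 µM final) AR agonist assay in MDA-kb2 cells. Compounds tested at 15 concentrations for 16 h, 37 °C without CO2; CellTiter-Fluor fluorescence read.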

[10] = qHTS assay to identify small molecule agonists of the estrogen receptor beta (ER-beta) signaling pathway - cell viability counter screen (AID 1259380); note: nearly all actives have a fitted effect of over 30% in size; note: potency is the fitted concentration of half-maximal effect
Summary of the method: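 Cell viability counter screen: CellTiter-Glo luminescence (30 min, room temperature) measured in the same wells as the beta-lactamase readout, after 16 hr compound exposure at 37C of ER-beta-bla HEK293T cells in 2% charcoal-stripped FBS medium.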

[11] = qHTS assay to identify small molecule antagonists of the estrogen receptor beta (ER-beta) signaling pathway - cell viability counter screen (AID 1259382); note: nearly all actives have a fitted effect of over 55% in size; note: potency is the fitted concentration of half-maximal effect
Summary of the method: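 Cytotoxicity was measured in the same wells by CellTiter-Glo luminescence after 30 min at room temperature. Cells were ER-beta-bla HEK293T in charcoal-stripped serum, given compound together with 1 nM E2 and incubated 16 h at 37C.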

[12] = qHTS assay to identify small molecule agonists or antagonists of the thyroid stimulating hormone receptor (TSHR) signaling pathway - wild type cell line counter screen (AID 1259384; calls by dose curve)
Summary of the method: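 Wild-type Hek293 cells, 800/well, 18 h at 37C, then compound with Ro20-1724 for 30 min RT. cAMP by HTRF (cAMP-d2/anti-cAMP cryptate), 1 h RT, fluorescence read. 15 concentrations, triplicates.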

[13] = biological target: Thyrotropin receptor (Homo sapiens) (UniProt P16473); experiment: qHTS assay to identify small molecule antagonists of the thyroid stimulating hormone receptor (TSHR) signaling pathway (AID 1259385; calls by dose curve; note: nearly all actives have a fitted effect of over 20% in size; note: potency is the fitted concentration of half-maximal effect)
Sequence of Thyrotropin receptor (Homo sapiens) (P16473 whole entry, looked up): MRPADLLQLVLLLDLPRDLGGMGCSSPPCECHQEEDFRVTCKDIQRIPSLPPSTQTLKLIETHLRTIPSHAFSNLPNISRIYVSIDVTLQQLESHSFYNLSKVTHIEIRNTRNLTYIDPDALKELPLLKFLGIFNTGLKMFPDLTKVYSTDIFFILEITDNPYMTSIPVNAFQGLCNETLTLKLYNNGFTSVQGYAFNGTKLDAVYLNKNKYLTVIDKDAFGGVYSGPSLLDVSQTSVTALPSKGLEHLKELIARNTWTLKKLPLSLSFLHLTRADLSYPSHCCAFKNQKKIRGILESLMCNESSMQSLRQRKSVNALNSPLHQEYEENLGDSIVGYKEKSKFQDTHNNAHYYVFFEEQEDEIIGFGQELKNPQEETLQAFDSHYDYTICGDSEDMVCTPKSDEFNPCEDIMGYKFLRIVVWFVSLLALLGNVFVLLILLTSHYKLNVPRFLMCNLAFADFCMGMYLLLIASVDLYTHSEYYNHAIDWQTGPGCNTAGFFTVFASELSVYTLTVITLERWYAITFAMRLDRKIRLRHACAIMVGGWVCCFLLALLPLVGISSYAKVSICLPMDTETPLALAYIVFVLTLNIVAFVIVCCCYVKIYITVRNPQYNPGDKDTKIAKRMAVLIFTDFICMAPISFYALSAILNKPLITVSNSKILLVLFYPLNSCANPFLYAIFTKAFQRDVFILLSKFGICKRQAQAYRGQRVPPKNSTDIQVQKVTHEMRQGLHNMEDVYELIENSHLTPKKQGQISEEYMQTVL
Summary of the method: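 TSHR-HEK293 cells (800/well) plated 18 h, then compounds with Ro20-1724 and TSH at 1.5 ng/mL final, 30 min at room temperature. cAMP quantified by HTRF (cAMP-d2/anti-cAMP-cryptate, 1 h); 15 concentrations in triplicate.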

[14] = qHTS assay to identify small molecule agonists of the estrogen receptor alpha (ER-alpha) signaling pathway in the presence of an antagonist - cell viability counter screen (AID 1259386); note: series mostly up to about 92 µM; nearly all actives have a fitted effect of over 30% in size
Summary of the method: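 Compounds tested at 15 concentrations for 22 h at 37C alongside 10.0nM (final) ICI-182,780 antagonist, in VM7Luc4E2 cells grown in phenol red-free, charcoal-stripped medium. Viability read by CellTiter-Fluor fluorescence after 1 h reagent incubation.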

[15] = biological target: Estrogen receptor beta (Homo sapiens) (UniProt Q92731); experiment: qHTS assay to identify small molecule agonists of the estrogen receptor beta (ER-beta) signaling pathway (AID 1259377; active = well fitted activation curve with a large enough effect in the signal ratio in the repeat runs, not every such curve was filed as active; the % refers to the signal ratio)
Sequence of Estrogen receptor beta (Homo sapiens) (Q92731 whole entry, looked up): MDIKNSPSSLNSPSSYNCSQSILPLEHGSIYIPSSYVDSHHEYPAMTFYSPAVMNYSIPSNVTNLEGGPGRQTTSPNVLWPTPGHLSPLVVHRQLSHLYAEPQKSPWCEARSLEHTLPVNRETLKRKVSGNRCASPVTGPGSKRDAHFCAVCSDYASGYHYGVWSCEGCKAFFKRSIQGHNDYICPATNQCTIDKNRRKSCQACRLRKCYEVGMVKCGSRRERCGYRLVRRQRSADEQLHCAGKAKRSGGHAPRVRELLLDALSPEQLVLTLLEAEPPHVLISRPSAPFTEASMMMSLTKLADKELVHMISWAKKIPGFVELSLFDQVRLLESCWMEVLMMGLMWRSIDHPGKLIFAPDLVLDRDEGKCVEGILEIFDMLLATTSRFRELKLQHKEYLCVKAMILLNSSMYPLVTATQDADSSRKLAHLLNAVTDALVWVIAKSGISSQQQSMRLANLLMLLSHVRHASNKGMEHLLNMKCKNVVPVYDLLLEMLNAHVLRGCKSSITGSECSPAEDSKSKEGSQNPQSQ
Summary of the method: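 Measured by fluorescence intensity from a B/G FRET beta-lactamase substrate (2 h, room temperature) in ER-beta-UAS-bla HEK293T cells treated with DMSO-dissolved compounds for 16 hr at 37C and 5% CO2.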

[16] = biological target: Estrogen receptor beta (Homo sapiens) (UniProt Q92731); experiment: qHTS assay to identify small molecule antagonists of the estrogen receptor beta (ER-beta) signaling pathway (AID 1259378; active = well fitted inhibition curve with a large enough effect in the signal ratio in the repeat runs, not every such curve was filed as active; the % refers to the signal ratio; note: potency is the fitted concentration of half-maximal effect)
Summary of the method: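 ER-beta-UAS-bla HEK293T cells in 2% charcoal-stripped FBS medium treated with compound plus 1nM final 17-beta-estradiol for 16 hr at 37C. Beta-lactamase reporter read by FRET substrate fluorescence after 2 hours at room temperature.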

[17] = biological target: Estrogen receptor (Homo sapiens) (UniProt P03372); experiment: qHTS assay to identify small molecule agonists of the estrogen receptor alpha (ER-alpha) signaling pathway in the presence of an antagonist (AID 1259383; calls by dose curve; note: top concentration of the series differs between compounds; nearly all actives have a fitted effect of over 15% in size)
Summary of the method: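 Agonist-mode confirmation run in the presence of 10.0nM (final) ICI-182,780 antagonist. The reporter was ERE-driven luciferase in VM7Luc4E2 cells, grown in charcoal-stripped serum. Cells were exposed to 15-concentration compound series for 22hr, then ONE-Glo luminescence was read.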

[18] = qHTS assay to identify small molecule phospholipidosis (PLD) inducers (AID 1259344; active = well fitted curve in the direction sought with a large enough effect; an effect the other way counts as inactive or inconclusive; note: potency is the fitted concentration of half-maximal effect)
Summary of the method: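 Read-out is LipidTOX Red fluorescence (ex 595/em 615) imaged in HepG2 cells after 24 h compound exposure at 37 C, with Hoechst nuclear counterstain (ex 352/em 461) allowing per-cell normalisation.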

SMILES	Potency [1]	Potency [2]	Potency [3]	outcome [4]	Potency [5]	Potency [6]	Potency [7]	Potency [8]	Potency [9]	Potency [10]	Potency [11]	Potency [12]	Potency [13]	Potency [14]	Potency [15]	Potency [16]	Potency [17]	Potency [18]
OCCNCCO	inactive	inactive	inactive	inactive	inactive	inactive	inactive	inactive	inactive	inactive	inactive	inactive	inactive	inactive				
[O-]/[N+](=N\O)c1ccccc1	inactive	inactive		inactive	inactive	inactive	inactive	inactive	inactive	inactive	inactive	inactive	inactive	inactive	inactive	inactive		
C1COCCN1	inactive	inactive		inactive	inactive	inactive	inactive	inactive	inactive	inactive	inactive	inactive	inactive	inactive	inactive	inactive	inactive	
CCCOCCO	inactive		inactive	inactive	inactive	inactive	inactive	inactive	inactive	inactive	inactive	inactive	inactive	inactive				
C=CCCCCCCCCCC	inactive			inactive	inactive		inactive	inactive	inactive	inactive	inactive			inactive	inactive	inactive		
O=C(O)CCCCCCCCCCCC(=O)O	inactive			inactive	inactive	inactive	inactive	inactive	inactive	inactive	inactive	inactive	inactive	inactive				
IC(I)I	inactive		inactive	inactive	inactive	inactive	inactive	15.3 µM (active) and inactive	inactive	inactive	inactive	inactive	inactive	inactive	inactive	inactive		inactive
CN(C)CCCN1c2ccccc2Sc2ccc(Cl)cc21	61.1 µM (active)			inactive	30.6 µM (active) and 23.7 µM (active)	61.1 µM (active)	inactive	13.7 µM (active) and inactive	61.1 µM (active)	19.3 µM (active) and 16.8 µM (active)	27.3 µM (active) and 18.8 µM (active)	inactive	26.6 µM (active)	inactive	inactive	30.6 µM (active) and 21.1 µM (active)		3.16 µM (active)
CN1CCOCC1	inactive		inactive	inactive	inactive		inactive	inactive	inactive	inactive	inactive			inactive	inactive	inactive		
C[C@]12CC[C@@H]3c4ccc(O)cc4CC[C@H]3[C@@H]1CC[C@H]2O	inactive		inactive	inactive	inactive	inactive	inactive	4.94 µM (active) and 4.86 µM (active)	inactive			inactive	31.2 µM (active)	inactive				
C=C[C@H]1CN2CC[C@H]1C[C@H]2[C@H](O)c1ccnc2ccc(OC)cc12	inactive		inactive	inactive	inactive	inactive			inactive	inactive	inactive			inactive				inactive
C=CC(=O)OCCCC	inactive		inactive	inactive	inactive		inactive	inactive	inactive	inactive	inactive	inactive	inactive	inactive	inactive	inactive		
C[C@]12CC[C@@H]3c4ccc(O)cc4CC[C@H]3[C@@H]1CC[C@@H]2O	inactive		inactive	inactive	inactive	inactive	inactive	3.06 µM (active) and 5.45 µM (active)	inactive		inactive	inactive		inactive				inactive

— PubChem BioAssay (Tox21)
